Several values for one entry are separate records, joined by “and”; a condition that tells them apart may be missing. Identical values can stand only once. Records with an inconclusive call do not appear. Activity calls are given as the source filed them. Unless noted, the call rests on the fitted dose curve; in most records, active means well fitted curve in the direction sought with a large enough effect; inconclusive means small, poorly fitted or top-dose-only effect, or another doubt; inactive means no such curve, though single readings can be large; an effect the other way counts as inactive or inconclusive.
Key:
[1] = Stat Signaling Pathway (AID 446; active means well fitted curve in either direction with a large enough effect, not every such curve was filed as active;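 further: ME-180 cervical cancer cells given 40 pM IL-6 alongside compound; SIE-controlled beta-lactamase reporter measured as 460/530 nm FRET emission ratio; on the % scale 0 is the no-effect control and ±100 the full control effect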); conditions: ME-180 SIE beta-lactamase reporter, IL-6 stimulated, 5 h
Method in brief: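 Reporter line: ME-180 cervical carcinoma, SIE-beta-lactamase. Treatment: compound with 40 pM IL-6, 5 hrs, 37 C, in low-serum OPTI-MEM with 10 mM HEPES pH 7.3. Detection: 460/530 nm fluorescence.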

[2] = target: Glucocorticoid receptor (Homo sapiens) (UniProt P04150); test: GR-GFP Redistribution (AID 450;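 active means compounds whose dose series gives a full or clear partial fitted curve of increased nuclear translocation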; further: potency means the concentration at half of the fitted maximal effect); conditions: U2OS GR-GFP nuclear translocation, laser cytometry, 2 h
[3] = target: Glucocorticoid receptor (Homo sapiens) (UniProt P04150); test: GR-EFC Redistribution (AID 451; calls by dose curve; further: potency means the concentration at half of the fitted maximal effect); conditions: CHO-K1 GR-EFC translocation, beta-gal luminescence, 2 h
Method in brief: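 Translocation of GR-ED fusion to nuclear EA restores b-gal, read by luminescence after 1 h room-temperature detection. Engineered CHO-K1 biosensor cells, 1,000/well, exposed 2 h at 37 C to titrations up to 46 uM final.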

[4] = target: Mitogen-activated protein kinase 10 (Mus musculus) (UniProt Q61831); test: JNK3 AlphaScreen Assay (AID 530; active means well fitted curve in either direction with a large enough effect, not every such curve was filed as active;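 further: kinase came from lysate of stimulated human HepG2 cells; signal reports phosphorylation of biotinylated GST-cJun 1-79 at Ser73 with 10 µM ATP; on the % scale 0 is the no-effect control and ±100 the full control effect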); conditions: JNK3 lysate, c-Jun phosphorylation; series mostly up to 57.1 µM
Method in brief: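 Room-temperature AlphaScreen kinase assay; pre-activated HepG2 lysate as JNK3 source, biotin-GST-cJun(1-79) substrate, 10 uM ATP, compound 15 min preincubation.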

[5] = Cell Viability - N2a (AID 540); conditions: N2a mouse neuroblastoma cell viability; activity change, negative = cytotoxicity: at 92.2 µM (top of the series);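 further: plate controls were DMSO alone for no effect and tamoxifen control for full effect; nearly all actives have a fitted effect of over 45% in size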
Method in brief: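 Mouse neuroblastoma N2a cells (1500/well) were preincubated 5 hr at 37 °C, then exposed to compounds for 40 hr at 37 °C in complete medium. Viability was read as intracellular ATP by CellTiter-Glo luminescence; AC50 from Hill fits.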

[6] = Cell Viability - NIH 3T3 (AID 541); conditions: NIH 3T3 cell viability, qHTS; activity change, negative = cytotoxicity: at 92.2 µM (top of the series);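 further: plate controls were DMSO alone for no effect and tamoxifen positive control for full effect; nearly all actives have a fitted effect of over 25% in size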
Method in brief: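 NIH 3T3 mouse embryo fibroblasts (1000 cells/well) were plated in complete medium and treated with compound for 40 hr at 37 °C. Viability was read as intracellular ATP by CellTiter-Glo luminescence; AC50 values came from Hill-equation fits of concentration-response data.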

[7] = Cell Viability - HUV-EC-C (AID 542); conditions: HUV-EC-C endothelial cell viability, qHTS; series mostly up to 92.2 µM; further: on the % scale 0 is the no-effect control and ±100 the full control effect; nearly all actives have a fitted effect of over 35% in size
Method in brief: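 HUV-EC-C normal human vascular endothelial cells, 1000 cells/well, pre-incubated 5 hr at 37 °C, then exposed to compounds for 40 hr at 37 °C in complete medium. Viability measured as intracellular ATP by CellTiter-Glo luminescence; AC50 from Hill fits.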

[8] = Cell Viability - SH-SY5Y (AID 544); conditions: SH-SY5Y neuroblastoma cell viability; series mostly up to 92.2 µM; further: nearly all actives have a fitted effect of over 55% in size
Method in brief: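 Human neuroblastoma SH-SY5Y cells (1500/well) in complete medium were exposed to compounds for 40 hr at 37 °C; intracellular ATP was then quantified by CellTiter-Glo luminescence after 20 min at room temperature. AC50 came from Hill-equation concentration-response fits.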

[9] = Cell Viability - Renal Proximal Tubule (AID 545); conditions: renal proximal tubule cells viability, primary cells of rat origin; series mostly up to 91.7 µM; further: nearly all actives have a fitted effect of over 40% in size
Method in brief: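 Rat kidney proximal tubule cells, freshly isolated; 1000 cells/well, 5 hr settle, compound 40 hr 37 °C. CellTiter-Glo 20 min RT, luminescence read. AC50 by standard Hill fit.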

[10] = Cell Viability - Mesenchymal (AID 546); conditions: mesenchymal cells viability, qHTS; series mostly up to 91.7 µM;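 further: cells exposed to compound for 40 hours before reading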
Method in brief: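 AC50 values reflect the drop in intracellular ATP in a human kidney mesenchymal line derived from normal glomeruli. Treatment lasts 40 hr at 37 °C in complete medium, and the signal comes from CellTiter-Glo luminescence.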

[11] = target: 3',5'-cyclic-AMP phosphodiesterase 4B (Homo sapiens) (UniProt Q07343); test: qHTS Assay for Inhibitors of PDE-IV (AID 607; active means well fitted activation curve with a large enough effect in the main read-out, with a control signal flat, not every such curve was filed as active; further: % of control where 0% means no effect); conditions: HEK293 ACTOne CNG channel cells, membrane potential fluorescence; series mostly up to 22.9 µM
Method in brief: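 Cell-based read-out of cAMP via a modified cyclic nucleotide-gated channel and membrane potential dye (535/590 nm) in HEK293 cells expressing PDE4 endogenously. Compounds tested up to 22.9 uM final; 100 uM RO 20-1724 reference.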

[12] = Cellular Toxicity (caspase-3) HepG2 (AID 654); conditions: HepG2 caspase-3 activation, luminescence; series mostly up to 92.2 µM;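 further: cells exposed to compound for 16 hours before reading; 0% = DMSO alone and 100% = caspase signal from 100 µM tamoxifen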
Method in brief: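 HepG2 cells (1500/well) in complete medium were treated with compounds for 16 hr at 37 °C. Caspase-3/7 activity was then read as luminescence from peptide-aminoluciferin cleavage. AC50 came from Hill fits, normalized to DMSO and 100 uM tamoxifen.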

[13] = Cellular Toxicity (caspase-3) Jurkat (AID 655); conditions: Jurkat caspase-3 activation, luminescence; series mostly up to 92.2 µM;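 further: cells exposed to compound for 16 h at 37 °C before reading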
Method in brief: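 Luminescent caspase-3/7 readout (aminoluciferin substrate cleavage) in human T-cell leukemia Jurkat cells after 16 hr compound exposure. Concentration-response normalized to DMSO and 100 uM tamoxifen; AC50 by standard Hill equation.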

[14] = Cellular Toxicity (caspase-3) HUV-EC-C (AID 656); conditions: HUV-EC-C cells, caspase-3 activation (apoptosis), vehicle = 0, 100 µM tamoxifen = 100%; series mostly up to 92.2 µM
Method in brief: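 Luminescent caspase-3/7 activation (aminoluciferin substrate cleavage) in HUV-EC-C cells after 16 hr compound exposure, 37°C. Signal normalized to DMSO basal and 100 uM tamoxifen as 100%; AC50 from concentration-response fitted with the Hill equation.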

[15] = Cellular Toxicity (caspase-3) BJ (AID 658); conditions: BJ fibroblasts, luminescence, normalized: DMSO 0%, staurosporine 100%; series mostly up to 91.7 µM;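 further: 0% = DMSO basal and 100% = 10 µM staurosporine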
Method in brief: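 Readout: Caspase-Glo 3/7 luminescence increase in BJ cells after 16 hr treatment at 37 °C. Staurosporine and tamoxifen served as positive controls; AC50 values came from Hill modelling of data normalized to DMSO and 10 uM staurosporine.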

[16] = Cellular Toxicity (caspase-3) MRC-5 (AID 659); conditions: MRC-5 cells, luminescence; Potency: caspase-3 activation; series mostly up to 91.7 µM;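 further: 0% = DMSO basal and 100% = 10 µM staurosporine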
Method in brief: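 Concentration-dependent caspase 3/7 activation is measured in human normal lung fibroblasts (MRC-5) following 16-hour treatment. AC50 values come from standard Hill-equation modeling of luminescence normalized to DMSO and 10 uM staurosporine.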

[17] = Cellular Toxicity (caspase-3) Mesangial (AID 660); conditions: mesangial cells, normalized: DMSO 0%, 100 µM tamoxifen 100%; series mostly up to 91.7 µM;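 further: cells exposed to compound for 16 h before the caspase read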
Method in brief: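 Human renal glomerular mesangial cells (1000/well) were treated with compounds for 16 h at 37 °C in complete medium, then caspase 3/7 activity was read by Caspase-Glo luminescence. Data were normalized to DMSO and 100 uM tamoxifen; AC50 from Hill fits.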

[18] = Cellular Toxicity (caspase-3) SK-N-SH (AID 661); conditions: SK-N-SH caspase-3 activation, qHTS, DMSO as zero, staurosporine as full; series mostly up to 91.7 µM;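 further: 0% = DMSO basal and 100% = 10 µM staurosporine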
Method in brief: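 SK-N-SH human neuroblastoma cells (1500/well) were treated with compounds for 16 hr at 37 °C in complete medium; caspase 3/7 activity was read by Caspase-Glo luminescence. AC50 came from Hill fits of data normalized to DMSO and 10 uM staurosporine.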

[19] = Cellular Toxicity (caspase-3) H-4-II-E (AID 663); conditions: H-4-II-E rat hepatoma, scaled: DMSO 0%, 100 µM tamoxifen 100%; series mostly up to 92.2 µM;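 further: cells exposed to compound for 16 hr before readout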
Method in brief: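 Apoptosis induction is scored as increased luminescence from caspase 3/7 substrate cleavage in rat hepatoma H-4-II-E cells exposed to compound for 16 hr. Activity is scaled between DMSO and 100 uM tamoxifen.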

[20] = Cellular Toxicity (caspase-3) Hek293 (AID 664); conditions: HEK293 caspase-3 activation, DMSO = 0%, 100 µM tamoxifen = 100%; series mostly up to 92.2 µM;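 further: cells exposed to compound for 16 h at 37 °C before readout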
Method in brief: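 HEK293 cells were exposed to compounds in complete medium for 16 hr at 37 °C, then caspase-3/7 activity was read by Caspase-Glo 3/7 luminescence after 20 min at room temperature. Data normalized to DMSO and 100 uM tamoxifen; AC50 from Hill fits.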

Sequence of Glucocorticoid receptor (Homo sapiens) (P04150 whole entry, looked up, the tested form may be a part): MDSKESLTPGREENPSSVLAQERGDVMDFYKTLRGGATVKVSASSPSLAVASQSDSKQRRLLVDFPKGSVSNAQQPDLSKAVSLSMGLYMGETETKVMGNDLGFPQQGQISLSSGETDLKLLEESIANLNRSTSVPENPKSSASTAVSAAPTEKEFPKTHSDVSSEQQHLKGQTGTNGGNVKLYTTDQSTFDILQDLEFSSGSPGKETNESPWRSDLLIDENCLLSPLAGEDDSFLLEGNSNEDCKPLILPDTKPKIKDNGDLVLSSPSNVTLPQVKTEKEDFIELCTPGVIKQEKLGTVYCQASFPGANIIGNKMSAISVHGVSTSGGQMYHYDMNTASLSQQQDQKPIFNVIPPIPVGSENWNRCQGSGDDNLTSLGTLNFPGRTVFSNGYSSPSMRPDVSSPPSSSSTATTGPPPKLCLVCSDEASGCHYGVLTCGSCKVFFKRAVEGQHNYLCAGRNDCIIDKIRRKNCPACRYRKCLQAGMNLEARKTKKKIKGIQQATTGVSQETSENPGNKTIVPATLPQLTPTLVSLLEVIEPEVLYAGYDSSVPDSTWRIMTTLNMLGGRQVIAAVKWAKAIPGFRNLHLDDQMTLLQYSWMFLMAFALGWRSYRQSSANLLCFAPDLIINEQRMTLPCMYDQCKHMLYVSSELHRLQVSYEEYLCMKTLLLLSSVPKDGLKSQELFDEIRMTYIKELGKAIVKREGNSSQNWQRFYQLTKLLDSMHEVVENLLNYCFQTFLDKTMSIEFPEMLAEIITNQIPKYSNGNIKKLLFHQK
Sequence of 3',5'-cyclic-AMP phosphodiesterase 4B (Homo sapiens) (Q07343 whole entry, looked up): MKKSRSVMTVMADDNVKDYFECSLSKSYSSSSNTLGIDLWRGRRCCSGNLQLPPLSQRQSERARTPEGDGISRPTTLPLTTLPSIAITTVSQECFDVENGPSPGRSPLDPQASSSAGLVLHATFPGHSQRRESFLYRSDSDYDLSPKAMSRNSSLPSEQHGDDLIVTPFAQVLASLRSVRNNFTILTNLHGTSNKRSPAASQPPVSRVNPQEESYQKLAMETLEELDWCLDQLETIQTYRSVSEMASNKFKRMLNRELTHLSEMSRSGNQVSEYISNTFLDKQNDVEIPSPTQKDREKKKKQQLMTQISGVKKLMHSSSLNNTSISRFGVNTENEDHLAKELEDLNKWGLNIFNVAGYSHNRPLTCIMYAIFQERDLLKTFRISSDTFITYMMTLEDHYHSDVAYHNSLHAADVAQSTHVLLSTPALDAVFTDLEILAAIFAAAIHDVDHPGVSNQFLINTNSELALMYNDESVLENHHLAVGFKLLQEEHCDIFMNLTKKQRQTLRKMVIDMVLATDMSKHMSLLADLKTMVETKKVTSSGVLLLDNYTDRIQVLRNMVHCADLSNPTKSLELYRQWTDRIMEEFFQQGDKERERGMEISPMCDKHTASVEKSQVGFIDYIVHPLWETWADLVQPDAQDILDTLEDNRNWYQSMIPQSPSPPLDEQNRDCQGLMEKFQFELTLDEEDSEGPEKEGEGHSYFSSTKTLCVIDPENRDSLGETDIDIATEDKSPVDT

Cc1cc(CC(=O)O)n(C)c1C(=O)c1ccc(Cl)cc1
inactive: activity, negative = inhibition ([1]; at 17.2 µM (top of the series)) 8.99% | Potency [2] > 20.6 µM | Potency [3] > 20.6 µM | Potency [4] | activity change, negative = cytotoxicity [5] -9.12% | Potency [6] | Potency [7] | Potency [8] | Potency [9] | outcome [10] | outcome [11] | Potency [12] | Potency [13] | outcome [14] | outcome [15] | Potency [16] | outcome [17] | outcome [18] | outcome [19] | outcome [20]

Cc1ncc([N+](=O)[O-])n1CC(O)CCl (centres undefined)
inactive: activity, negative = inhibition ([1]; at 17.2 µM (top of the series)) 0.729% | Potency [2] > 20.6 µM

NC1CCN(c2cccc(Cl)n2)CC1
inactive: activity, negative = inhibition ([1]; at 38 µM (top of the series)) -14.3% | Potency [2] > 46 µM | Potency [3] > 46 µM | Potency [4] | outcome [11]

Nc1ccc(S(=O)(=O)Nc2ccc(Cl)nn2)cc1
inactive: activity, negative = inhibition ([1]; at 17.2 µM (top of the series)) -3.21% | Potency [4] | outcome [11]

CCCCN(CCCC)CCCOC(=O)c1ccc(N)cc1
inactive: Potency [2] > 20.6 µM | Potency [3] > 20.6 µM | Potency [4]

CCn1cc(C(=O)O)c(=O)c2cnc(N3CCNCC3)nc21
inactive: activity, negative = inhibition ([1]; at 17.2 µM (top of the series)) 3.23% and 2.72% | Potency [4] | outcome [11]

CCCc1c(OCCCCc2nn[nH]n2)ccc(C(C)=O)c1O
inactive: activity, negative = inhibition ([1]; at 17.2 µM (top of the series)) -12.8% | Potency [2] > 20.6 µM

CC(C)NC[C@H](O)c1ccc(O)c(O)c1
inactive: activity, negative = inhibition ([1]; at 17.2 µM (top of the series)) -5.65% and -7.18% | activity, negative = inhibition ([1]; at 38 µM (top of the series)) -27.8% and -1.34% and -7.26% | Potency [2] > 46 µM and > 20.6 µM | Potency [3] > 46 µM and > 20.6 µM | Potency [4] | outcome [11]

CC(CN1c2ccccc2Sc2ccccc21)N(C)C (centres undefined)
inactive: activity, negative = inhibition ([1]; at 17.2 µM (top of the series)) -1.09%

CC(=O)OCC(=O)[C@@]1(O)CC[C@H]2[C@@H]3CCC4=CC(=O)CC[C@]4(C)[C@H]3C(=O)C[C@@]21C
inactive: activity, negative = inhibition ([1]; at 17.2 µM (top of the series)) 11.3%

OCC(O)CN1CCN(c2ccccc2)CC1 (centres undefined)
inactive: Potency [2] > 20.6 µM

Nc1ccc(S(=O)(=O)Nc2nccs2)cc1
inactive: Potency [2] > 20.6 µM | Potency [3] > 20.6 µM | Potency [4] | activity change, negative = cytotoxicity [5] -2.29% | Potency [7] | Potency [9] | outcome [10] | outcome [11] | Potency [12] | Potency [13] | outcome [14] | outcome [15] | Potency [16] | outcome [17] | outcome [18] | outcome [19] | outcome [20]

Source: PubChem BioAssay (NCATS)
